# Results published in PubChem BioAssay AID1662 (Broad Institute, 2009).
# Hit rate of the full screen: of about 300,000 compounds, about 4,000 (1.3%) were called active. Shown is part of a subset that was picked to be rich in actives. A number with no mark means an inactive call.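 How the source made its calls: active means mean replicate score, as percent of positive control median, at least 50; inconclusive means mean below 50 but one replicate at or above 50; inactive means mean and every replicate below 50.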
# Test: kanamycin survival loss of SKKanGAS strain – BacTiter-Glo luminescence, streptokinase expression inhibitor project, primary screen (AID 1662);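 further: strain carries kanamycin resistance gene driven by streptokinase promoter and grows in 40 µg/ml kanamycin; loss of luminescence reflects streptokinase promoter inhibition or plain growth inhibition; 0% = median of DMSO wells and 100% = positive control at its reference dose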
# Details: S. pyogenes SKKanGAS, kanamycin growth, 6 h, at 7.5 µM, stronger effect = higher value
row,Structure (SMILES),inhibition
1,c1ccc(-c2oc3ncnc(N4CCOCC4)c3c2-c2ccccc2)cc1,-2.29%
2,CN(CC(=O)Nc1c(Cl)cccc1Cl)C(=O)CNC(=O)C1CCCCC1,-1.53%
3,CC1CCCN(S(=O)(=O)c2ccc(C(=O)Nc3nnc(-c4ccncc4)o3)cc2)C1 (configuration not stated),20.4%
4,COc1cc2ccccc2cc1C(=O)Nc1ccc(NC(=O)c2cccs2)cc1,64.7% (active)
5,Cc1c(Cl)c([N+](=O)[O-])nn1Cc1ccc(C(=O)N/N=C\c2cc(Cl)ccc2O)o1,96.5% (active)
6,COc1cccc2c(N/N=C/c3ccco3)cc(C)nc12,-8.63%
7,C/C(=N\NC(=O)c1ccoc1C)c1ccccc1O,4.94%
8,Cn1nnc(NC(=S)NC(=O)c2ccccc2)n1,-0.537%
9,Cc1ccc(C(C)C)cc1OCC(=O)Nc1ccccc1N1CCCC1,69.7% (active)
10,COc1ccccc1NC(=S)N1CCN(c2ccc(F)cc2)CC1,-4.99%
11,CCCCCCCCCCCCN1[C@@H](CC(C)=O)c2cc(F)cc(F)c2S1(=O)=O,18.6%
12,COc1ccc(-c2nn(-c3ccccc3)cc2/C=C2/SC(=S)N(CCCC(=O)O)C2=O)c(C)c1,46.2%
13,O=C(c1ccc(Cl)cc1)c1cnc(Nc2ccccc2)s1,3.38%
14,CN(C)CCn1c2c(c(SCC(=O)NCc3ccccc3)nc1=O)CCC2,-2.81%
15,Cc1ccc2cccc(S(=O)(=O)N3CCN(c4ccccc4F)CC3)c2n1,-8.1%
16,COC(=O)N/N=C/c1ccc(-c2ccc(Cl)c(Cl)c2)o1,-12.4%
17,CCCOc1ccc(C2NC(=O)NC(c3ccccc3)=C2C(C)=O)cc1OCC (configuration not stated),-8.73%
18,C/C(=N\Nc1cccc(C(=O)O)c1)c1ccc2c(c1)Nc1ccccc1S2,0.801%
19,CCOC(=O)c1sc(=S)n2c1[nH]c(=O)c1ccc(C(=O)OC)cc12,66.6% (active)
20,COc1ccc(-c2nn(-c3ccccc3)cc2/C=N/Nc2ccccn2)cc1OC,16.9%
21,CC1(c2ccccc2)NC(=O)N(CC(=O)Nc2cc(Cl)ccc2N2CCOCC2)C1=O (configuration not stated),-3.7%
22,CCOC(=O)c1ccc(Nc2cc3ccccc3c(=O)[nH]2)cc1,3.57%
23,O=C(CN(c1cccc(Cl)c1)S(=O)(=O)c1ccccc1)NN=C1CCCC1,6.57%
24,O=S(=O)(Nc1cccc(-c2ccc(N3CCOCC3)nn2)c1)c1ccc(Cl)c(Cl)c1,53.5% (active)
25,COC(=O)Cn1cc(/C=C/[N+](=O)[O-])c2ccccc21,0.686%
26,COc1cccc(CNC(=O)c2nnn(CC(=O)Nc3cc(C)ccc3C)c2N)c1,11%
27,Cc1nc(NC(=O)c2ccc3c(c2)OCCO3)ccc1Br,-9.44%
